Data: PubChem BioAssay AID686978 (National Center for Advancing Translational Sciences (NCATS), 2013)
Where “and” joins values, the source holds several entries; their conditions need not be identical. Identical values can stand only once. About 64,000 (15%) of roughly 420,000 compounds were called active. About 27% were inconclusive and are not listed. The call rests on the fitted dose curve; in most records, active means well fitted inhibition curve with a large enough effect; inconclusive means small, poorly fitted or top-dose-only effect; inactive means flat fitted curve, though single readings scatter. The list is a sample of the results. Entries that show only a call come without a potency.
Potency means the concentration at half of the fitted maximal effect.

Assay: qHTS for Inhibitors of human tyrosyl-DNA phosphodiesterase 1 (TDP1): qHTS in cells in absence of CPT; further: nearly all actives have a fitted effect of over 55% in size
Conditions: DT40 Tdp1-/- hTDP1 cells, no CPT, ATP luminescence, 48 h; activity change, negative = growth inhibition: at 46.2 µM (top of the series)
Procedure, shortened: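 Chicken DT40 Tdp1-/- cells complemented with human TDP1, screened without camptothecin (DMSO vehicle only), 400 cells/well. Compounds pin-transferred, cells incubated at 37 °C for at least 48 hr. Growth read as ATP-dependent luminescence (CellTiter-Glo, 30 min at RT).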
With `Cc1ccc(C)c(NC(=O)C2CCCN(S(=O)(=O)c3cn(C)cn3)C2)c1` (configuration not stated) the Potency was “inactive”. In the case of `NC(=O)c1ccc(NC(=O)COC(=O)C(Cc2ccccc2)NC(=O)c2ccccc2)cc1` (configuration not stated), the Potency is reported as “inactive”. For `O=C(CCN1C(=O)/C(=C/c2cccs2)SC1=S)NNC(=O)c1cccc(O)c1`, the Potency was “inactive”. With `CC1=C(c2ccc(C)cc2)S(=O)(=O)NC1=NCCCN1CCN(c2cc(C)ccc2C)CC1` the Potency was 3.66 µM (active). With `CC1=CCC2C(=O)N(c3cccc(C(=O)NC(C)c4ccccc4)c3)C(=O)C2C1` (configuration not stated) the Potency was “inactive”. In the case of `COc1cc(NC(=O)COC(=O)c2ccc([N+](=O)[O-])s2)cc(OC)c1OC`, the Potency is reported as “inactive”. In the case of `CC(C)(C)c1ccc(C(=O)NCCn2c(N)c(C#N)c3nc4ccccc4nc32)cc1`, the Potency is reported as 29.1 µM (active). With `COc1ccc(CCNC(=S)N2CCN(S(=O)(=O)c3ccc(Cl)cc3)CC2)cc1` the Potency was “inactive”. In the case of `Cc1cccnc1NC(=O)CSc1nnc(COc2ccc(C(C)C)cc2)n1C`, the Potency is reported as “inactive”. For `CN(Cc1ccc(F)cc1)C(=O)COc1ccc2ccccc2c1`, the Potency was “inactive”. With `Cc1ccc(S(=O)(=O)NC(=O)N2CCCC(C)(C)C2)cc1` the Potency was “inactive”. For `CC(=O)c1sc(N2C(=O)c3oc4ccccc4c(=O)c3C2c2ccc(C)cc2)nc1C` (configuration not stated), the Potency was “inactive”. For `COc1ccc(C(=O)CSc2n[nH]c(N)n2)cc1`, the Potency was “inactive”. With `CCN1CCC2(CCN(Cc3cn[nH]c3-c3ccc(OC)c(F)c3)C2)C1` (configuration not stated) the Potency was “inactive”. With `CC1(C)CN(c2ccc(-c3ccnc4ncnn34)cc2)C1=O` the Potency was “inactive”. In the case of `COc1ccc(C(=O)NC2=NCCS2)c(OC)c1`, the Potency is reported as “inactive”. For `N#Cc1ccc(S(=O)(=O)NCC(=O)OCC(=O)NCCc2ccccc2)cc1`, the Potency was “inactive”. For `Cc1ccc(Cl)cc1NC(=O)c1ccccn1`, the Potency was “inactive”. In the case of `O=C(OCCN1C(=O)c2ccccc2C1=O)Oc1ccccc1`, the Potency is reported as “inactive”. With `CC1=CC2=NC(=O)/C(=C/c3coc4ccccc4c3=O)C(=N)N2O1` the Potency was “inactive”. In the case of `COC(=O)c1cccc(C(=O)N2CCCC(Nc3ccc4c(c3)OCCO4)C2)c1` (configuration not stated), the Potency is reported as “inactive”. In the case of `COc1ccc(CCNC(=O)C(=O)NCC2OCCN2S(=O)(=O)c2ccc(F)cc2)cc1OC` (configuration not stated), the Potency is reported as “inactive”. With `C=CCN1C(=O)c2ccc(C(=O)N3CCC(C(=O)OCC)CC3)cc2C1=O` the Potency was “inactive”. In the case of `CCOc1ccc(CCNC(=O)c2cc3c(=O)n(C)c4ccccc4c3n2C)cc1`, the Potency is reported as 14.6 µM (active). In the case of `CC(C)C(NS(=O)(=O)c1cccs1)C(=O)Nc1nc(C(C)(C)C)cs1` (configuration not stated), the Potency is reported as 23.1 µM (active). In the case of `CC[C@@H](C)[C@H](NC(=O)CCc1c(C)c2cc3c4c(oc3c(C)c2oc1=O)CCCC4)C(=O)O`, the Potency is reported as “inactive”. With `COC(=O)C(C)Sc1ccc2nnc(-c3cccc(F)c3)n2n1` (configuration not stated) the Potency was “inactive”. With `CCOc1cc(N2CCOCC2)c(OCC)cc1NC(=O)c1ccc(C)s1` the Potency was 2.06 µM (active). For `Cc1ccc(N2CCN(S(=O)(=O)c3ccc(F)cc3)CC2)c(C)c1`, the Potency was 18.4 µM (active). With `CC(NC(=O)C(=O)Nc1nccs1)c1ccccc1` (configuration not stated) the Potency was “inactive”. For `Cc1ccc(S(=O)(=O)N2[C@@H](Cc3ccccc3)CO[C@H]2CC(=O)OCc2ccccc2)cc1`, the Potency was 23.1 µM (active). For `COc1ccc(C2=NOC(C(=O)NCc3ccco3)C2)cc1OC` (configuration not stated), the Potency was 2.59 µM (active). With `O=C(CSc1ccc2nnc(-c3ccccc3)n2n1)N1CCCc2ccccc21` the Potency was “inactive”. In the case of `CCC(C)CN1CCC(CO)(Cc2ccccc2Cl)CC1` (configuration not stated), the Potency is reported as “inactive”. In the case of `CCOc1ccc(N(CC(=O)Nc2ccccc2F)S(=O)(=O)c2c(C)[nH]c(=O)[nH]c2=O)cc1`, the Potency is reported as “inactive”. In the case of `Cc1cccc(NC(=O)c2ccc(OCC(=O)NCc3ccccc3)cc2)c1C`, the Potency is reported as “inactive”. In the case of `CN(C)Cc1ccccc1C1(O)c2ccccc2CSc2ccccc21` (configuration not stated), the Potency is reported as 23.1 µM (active). In the case of `C[C@@H]1CN([C@@H](C)CO)C(=O)CCCn2cc(nn2)CO[C@H]1CN(C)S(=O)(=O)c1ccc(-n2cccn2)cc1`, the Potency is reported as “inactive”. In the case of `CCc1nnc(NC(=O)c2sc3nc(C)cc(COC)c3c2N)s1`, the Potency is reported as “inactive”. With `CCN(CCO)C(=S)Nc1cc(C(=O)OC)ccc1C(=O)OC` the Potency was “inactive”. With `COc1cc(OC)c(/C=N/NC(=O)c2ccc([N+](=O)[O-])cc2)cc1Br` the Potency was “inactive”. For `COc1ccc(Cl)cc1NC(=O)CN(C)C(=O)CNC(=O)C12CC3CC(CC(C3)C1)C2`, the Potency was “inactive”. In the case of `CN(C(=O)CN(CCO)CC(=O)N(C)C(C)(C)Cc1ccccc1)C(C)(C)Cc1ccccc1`, the Potency is reported as “inactive”. In the case of `Cc1ccc2[nH]c(=O)c(CC=C(Cl)Cl)c(C)c2c1`, the Potency is reported as “inactive”. For `Clc1ccc(-c2csc(-c3ccncc3)n2)cc1`, the Potency was “inactive”. With `CN(c1ccc(C(=O)NCc2ccccn2)cc1)S(C)(=O)=O` the Potency was “inactive”. For `CCCOCC(O)CC(CC)C(=O)NNC(=S)Nc1ccccc1` (configuration not stated), the Potency was “inactive”. For `CCc1ccnc(NS(=O)(=O)c2ccc3c(c2)OCCO3)c1`, the Potency was “inactive”. In the case of `CC(=O)c1cccc(NC(=O)C2COc3ccccc3O2)c1` (configuration not stated), the Potency is reported as “inactive”. In the case of `CCOc1cc(S(=O)(=O)NC2CC(C)(C)NC(C)(C)C2)ccc1F`, the Potency is reported as “inactive”. In the case of `O=C(Nc1ccon1)c1nc[nH]c1C(=O)NCc1ccccc1`, the Potency is reported as “inactive”. With `Cc1ccc(C(=O)Nc2nc(-c3ccccc3)ns2)cc1` the Potency was “inactive”. For `CN(C)CC(C)(C)CNC(=O)c1cc(Br)cc(Br)c1O`, the Potency was “inactive”. For `COc1cccc(NC(=O)C2CCCN(c3ncnc4c3nc3n4CCCCC3)C2)c1` (configuration not stated), the Potency was 20.6 µM (active). With `CC[C@]12c3[nH]c4ccc(OC)cc4c3CCN1C(=O)C(CC(=O)NCc1ccco1)C[C@@H]2C(=O)N1CCN(C(=O)C2CC2)CC1` (some centres not stated) the Potency was “inactive”. For `CCNC(=O)N1CCCC(C(=O)c2ccc(-c3ccccc3)cc2)C1` (configuration not stated), the Potency was 9.2 µM (active). For `CCOCCCNC(=O)c1cc2c(=O)n3ccccc3nc2s1`, the Potency was “inactive”. For `Cc1cccc(OCC(=O)Nc2ccc(C(=O)O)cc2NC(=O)COc2cccc(C)c2)c1`, the Potency was “inactive”. For `O=C(Nc1ccc(OCCO)cc1)c1csc([C@H]2C[C@H](O)[C@@H](CO)O2)n1`, the Potency was “inactive”. For `COC(=O)c1ccc(S(=O)(=O)N(CCO)Cc2ccccc2)n1C`, the Potency was “inactive”. In the case of `CS(=O)(=O)Nc1cccc(-c2cn3ccccc3n2)c1`, the Potency is reported as “inactive”. For `CCSc1nnc(NC(=O)Cc2ccccc2OC)s1`, the Potency was “inactive”. With `CC(NC(=O)c1ccccc1)C(=O)Nc1ccccc1` (configuration not stated) the Potency was “inactive”. In the case of `CCOC(=O)N1CCN(c2c(NCCCN3CCCC(C)C3)c(=O)c2=O)CC1` (configuration not stated), the Potency is reported as “inactive”. For `O=C(Nc1cccc(NC(=O)c2ccc(Br)cc2)c1)c1ccccc1`, the Potency was “inactive”. In the case of `Cc1cc(C(=O)N/N=C/c2ccc(N3CCOCC3)cc2)c(C)o1`, the Potency is reported as “inactive”. With `O=C(CNC(=O)c1cccnc1)N/N=C/c1cc(Br)c(O)c(Br)c1` the Potency was “inactive”. In the case of `CCC1CCCCN1CCCNC(=O)Cn1nc(-c2ccccc2)ccc1=O` (configuration not stated), the Potency is reported as 0.0103 µM (active). In the case of `O=S(=O)(Nc1ccc(-c2ccc(N3CCOCC3)nn2)cc1)c1cc(Cl)ccc1Cl`, the Potency is reported as “inactive”. In the case of `O=C(CSc1nc2ccccc2[nH]1)c1cccs1`, the Potency is reported as “inactive”. With `CN1C(=O)c2ccc(C(=O)Nc3ccc(Br)cn3)cc2C1=O` the Potency was “inactive”. In the case of `CCOC(=O)CSc1nnc(-c2ccco2)n1C`, the Potency is reported as “inactive”. For `COc1ccc(C2NC(=O)N(C)C3=C2C(=O)N(c2ccc(C(=O)O)cc2)C3)cc1` (configuration not stated), the Potency was “inactive”. With `CN1CCN(CCNC(=O)Nc2ccccc2[N+](=O)[O-])CC1` the Potency was “inactive”. In the case of `O=C(CSc1nnc(-c2cccnc2)n1CCc1ccccc1)NCc1ccccc1`, the Potency is reported as “inactive”. With `O=C(O)CC(Cc1ccccc1)C(=O)Nc1ccc([N+](=O)[O-])cc1` (configuration not stated) the Potency was “inactive”. In the case of `Cc1ccc(S(=O)(=O)N2[C@@H](c3ccc(Br)cc3)C(C(=O)O)=C[C@H]2CC2CCCC2)cc1`, the Potency is reported as “inactive”. For `CCOC(=O)CC(=O)CSc1nc(-c2ccccc2)cc(-c2ccc(Cl)cc2)c1C#N`, the Potency was “inactive”. For `COc1ccc(Nc2nc(Cl)nc(NCc3ccco3)n2)cc1`, the Potency was “inactive”. In the case of `Cc1cc(S(=O)(=O)NCC(C)C)ccc1OCC(=O)NC1CC1`, the Potency is reported as “inactive”. In the case of `Cn1cnc([N+](=O)[O-])c1Sc1n[nH]c(N)n1`, the Potency is reported as “inactive”. In the case of `Cc1cccc(NC(=O)CSc2nnc(NC(=O)CN3CCOCC3)s2)c1`, the Potency is reported as “inactive”. In the case of `CC1(c2ccc3ccccc3c2)NC(=O)N(CC(N)=O)C1=O` (configuration not stated), the Potency is reported as “inactive”. In the case of `CN(Cc1ccccc1)c1ccc(/C=C/c2ccnc3ccccc23)cc1`, the Potency is reported as 12.6 µM (active). In the case of `CC(C)(C)CC(=O)Nc1nnc(SCC(=O)NCc2cccs2)s1`, the Potency is reported as “inactive”. With `COc1cc(C(=O)Nc2ncccc2C)ccc1OCC(=O)N1CCOCC1` the Potency was “inactive”. In the case of `Cc1cc(C)nc(Nc2n[nH]c(-c3ccccc3N)n2)n1`, the Potency is reported as “inactive”. With `Cc1cc(C(=O)OCC(=O)Nc2ccccc2Cl)c(C)o1` the Potency was “inactive”. In the case of `CC(=O)c1ccc(NC(=O)c2sc3nc4n(c(=O)c3c2C)CCCCC4)cc1`, the Potency is reported as 13 µM (active). In the case of `O=C(CN1C(=O)S/C(=C\c2ccccc2F)C1=O)NCCCn1ccnc1`, the Potency is reported as “inactive”. With `O=C(C[C@H]1C[C@H](C(=O)N2CCOCC2)[C@@]2(CCC3CCCC3)c3[nH]c4ccc(Cl)cc4c3CCN2C1=O)NCc1ccco1` the Potency was 23.1 µM (active). In the case of `O=C(Nc1cccc(C(=O)N2CCCC2)c1)c1ccccc1`, the Potency is reported as “inactive”. For `O=c1[nH]c2ccccc2n2c(-c3ccccc3)nnc12`, the Potency was 18.4 µM (active) and 11.2 µM (active). For `Cc1cccc2cc(CN(C(=O)c3cccs3)c3ccccc3)c(=O)[nH]c12`, the Potency was “inactive”. In the case of `COc1ccc(S(=O)(=O)NC2(C(F)(F)F)N=C3SCCN3C2=O)cc1` (configuration not stated), the Potency is reported as “inactive”. With `Cc1cccc(C)c1OCCN1CCOCC1` the Potency was “inactive”. In the case of `Cc1cccc(C)c1NC(=O)c1ccc(CN2CCc3ccccc3C2)cc1`, the Potency is reported as 20.6 µM (active). For `COc1ccc(C(=O)Nc2ccc3nc(N4CCCCC4)cc(C)c3c2)cc1OC`, the Potency was 14.6 µM (active) and 16.4 µM (active). In the case of `COc1ccc(NC(=O)C2=NNC(=O)CC2)cc1S(=O)(=O)N1CCCCC1`, the Potency is reported as “inactive”. For `C=CCOc1c2ccc(C(=O)N(CC)c3ccc(OC)cc3)cc2nn1C`, the Potency was “inactive”. For `CCOCCN(C=O)c1cccc(OC)c1`, the Potency was “inactive”. In the case of `Cc1ccc(S(=O)(=O)N(CC(=O)N2CCc3ccccc3C2)c2cccc(Cl)c2)cc1`, the Potency is reported as 20.6 µM (active).
